Source: PubChem
Akt phos inh = inhibitors of Akt phosphorylation; 360,000 compounds, 0.32% hits; Neuro2A IGF-stimulated pAkt S473 HTRF, 20 min; active compounds read low; activity change, % for hits at 50 µM; in the data active = activity change below about -80%; inconclusive = mostly about -51% to -80%
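Neuro2A cells (4,500/well, DMEM with 0.5% FBS) were treated with compound at a single 50 µM final concentration, stimulated with 6 nM IGF for 20 min at 37 °C, and lysed. Phospho-Akt Ser473 was read by HTRF as 665/615 ratio ×10^4.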
RXFP1 antagonist = RXFP1 (human) relaxin receptor antagonism. Q9HBX9. HEK293-RXFP1, relaxin-stimulated cAMP HTRF, 30 min; active compounds read low. activity change, negative = inhibition, % at 57.5 µM. 350,000 compounds, 0.59% hits. AID 1259400;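 active = activity change of -60% or lower, but not beyond a set lower limit; inconclusive = change between -60% and -40%, or beyond the set limit; inactive = change above -40%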
Target sequence (Q9HBX9 whole entry, looked up): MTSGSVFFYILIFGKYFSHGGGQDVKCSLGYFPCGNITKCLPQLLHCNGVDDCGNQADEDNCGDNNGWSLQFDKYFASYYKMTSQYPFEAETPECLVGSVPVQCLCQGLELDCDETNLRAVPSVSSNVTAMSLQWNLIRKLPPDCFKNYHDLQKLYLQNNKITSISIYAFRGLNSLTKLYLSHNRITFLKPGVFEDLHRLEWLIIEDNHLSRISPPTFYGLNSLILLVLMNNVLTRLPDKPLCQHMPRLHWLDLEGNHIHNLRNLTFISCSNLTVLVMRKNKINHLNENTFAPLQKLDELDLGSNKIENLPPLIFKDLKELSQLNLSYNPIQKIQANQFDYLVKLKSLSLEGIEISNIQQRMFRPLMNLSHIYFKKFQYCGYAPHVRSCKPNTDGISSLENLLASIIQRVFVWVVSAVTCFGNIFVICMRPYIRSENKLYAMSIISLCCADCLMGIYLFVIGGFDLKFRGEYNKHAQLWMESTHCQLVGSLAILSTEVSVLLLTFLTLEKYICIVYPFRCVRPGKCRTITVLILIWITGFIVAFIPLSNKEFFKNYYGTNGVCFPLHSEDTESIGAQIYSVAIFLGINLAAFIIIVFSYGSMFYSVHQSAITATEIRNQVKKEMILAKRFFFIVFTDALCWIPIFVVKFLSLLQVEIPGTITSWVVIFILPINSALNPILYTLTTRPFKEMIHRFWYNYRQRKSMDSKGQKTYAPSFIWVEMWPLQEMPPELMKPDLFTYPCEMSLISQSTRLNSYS
RXFP1 agonist = agonists of human relaxin receptor RXFP1; Potency, µM (top dose mostly 57.5 µM), most hits filed as activators; 370,000 compounds, 0.3% hits; HEK293T-RXFP1 cAMP TR-FRET, 30 min; response scale: percent of porcine relaxin response, buffer zero; Q9HBX9; AID 2676; active = well fitted activation curve with a large enough effect; inconclusive = small, poorly fitted or top-dose-only effect; note: nearly all actives have a fitted effect of over 60% in size
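Agonist response is measured as cAMP accumulation in an RXFP1-transfected HEK293T line under PDE4 inhibition. Values are scaled between buffer-only and 29 nM porcine relaxin, and EC50s come from standard Hill equation fits.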
gsp ag = gsp mutant agonism; Potency, µM (series often up to 76.9 µM), most hits filed as activators; gsp mutant cells, cAMP HTRF, 30 min; 340,000 compounds, 0.13% hits; active = well fitted activation curve with a large enough effect; inconclusive = small, poorly fitted or top-dose-only effect, or another doubt; inactive = no such curve, though single readings can be large or run the other way; cell line not stated here;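 note: phosphodiesterase inhibitor Ro 20-1724 added with compounds to block cAMP breakdown; nearly all actives have a fitted effect of over 60% in size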
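Cells stably selected in G418 were plated at 2000/well, grown 16-24 hr, then given compounds in DMSO with the PDE inhibitor […] (300 uM solution added) for 30 min at 37C; cAMP was read by HTRF.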
gsp antag = antagonists of gsp mutant (McCune-Albright syndrome) | gsp-mutant cells, cAMP HTRF, 30 min | Potency, µM (top dose mostly 76.9 µM), most hits filed as inhibitors | 340,000 compounds, 0.4% hits | AID 624288; calls by dose curve; cell line not stated here;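 note: intracellular cAMP measured with PDE inhibitor Ro 20-1724 present during compound exposure; nearly all actives have a fitted effect of over 65% in size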
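Measurement of cellular cAMP by homogeneous time-resolved fluorescence following a 30 min compound exposure at 37C. The PDE inhibitor […] was present throughout; the assay buffer was DPBS with 0.05% BSA and 0.005% Tween 20.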
A number is an active result; [ ] = remark or other dose. The list is not random: actives were taken first. Their share in the collection is about 1.2%.

Results for O=C1COc2ccc(S(=O)(=O)Nc3ccc(F)cc3)cc2N1 ?
Akt phos inh: inactive; RXFP1 antagonist: inactive; RXFP1 agonist: inactive; gsp ag: 2.2µM; gsp antag: inactive

Results for CCOC(=O)C1CCCN(S(=O)(=O)c2c(C)c(C)cc(C)c2C)C1 (centres undefined) ?
Akt phos inh: inactive; RXFP1 antagonist: inactive; RXFP1 agonist: inactive; gsp ag: inactive; gsp antag: 7.08µM

What do the screens show for `O=S(=O)(/N=S1\CC=CCN1S(=O)(=O)c1ccccc1)c1ccccc1` (centres undefined)?
Akt phos inh: inactive; RXFP1 antagonist: -110; gsp ag: inactive; gsp antag: 50µM

What do the screens show for `Cc1ccc2nc(-c3ccccc3)c(-c3ccccc3)nc2c1`?
Akt phos inh: inactive; RXFP1 antagonist: inactive; RXFP1 agonist: inactive; gsp ag: inactive; gsp antag: inactive

Results for COc1cccc(C=NNc2nc3ccccc3s2)c1OC ?
Akt phos inh: inactive; RXFP1 antagonist: inactive; gsp ag: inactive; gsp antag: inactive

How did COc1cccc(N2CC(NC(=O)/C=C\c3ccc4c(c3)OCO4)CC2=O)c1 (centres undefined) do in these assays?
RXFP1 antagonist: inactive; RXFP1 agonist: inactive

Results for COc1ccc(N=Nc2nc3ccc(Br)cc3n2C)cc1 ?
Akt phos inh: -106%; RXFP1 antagonist: inactive; RXFP1 agonist: inactive; gsp ag: inactive; gsp antag: inactive

What do the screens show for `C[C@@H](O[C@H]1OCCN(Cc2n[nH]c(=O)[nH]2)[C@H]1c1ccc(F)cc1)c1cc(C(F)(F)F)cc(C(F)(F)F)c1`?
RXFP1 antagonist: -60

How did COc1ccc(NC2CCN(C3CC(=O)N(c4ccc(F)c(Cl)c4)C3=O)CC2)cc1 (centres undefined) do in these assays?
Akt phos inh: inactive; RXFP1 antagonist: inactive; RXFP1 agonist: inactive; gsp ag: inactive; gsp antag: inactive

Results for CCOc1ccc2nc(NC(=O)CSc3nc(-c4ccccc4)c(C#N)c(=O)[nH]3)sc2c1 ?
Akt phos inh: inactive; RXFP1 antagonist: inactive; RXFP1 agonist: inconclusive; gsp ag: inactive[15.4 µM]; gsp antag: inactive

What do the screens show for `COc1ccc(CCNC(=O)c2ccnc(C(C)(C)C)c2)cc1OC`?
Akt phos inh: inactive; RXFP1 antagonist: inactive; gsp ag: inactive; gsp antag: inactive

What do the screens show for `Cc1cc(C)cc(OCCCC(=O)O)c1`?
Akt phos inh: -106%; RXFP1 antagonist: inactive; RXFP1 agonist: inactive; gsp ag: inactive; gsp antag: inactive

How did CC1CCN(S(=O)(=O)c2ccc(Cl)cc2)CC1 do in these assays?
Akt phos inh: inactive; RXFP1 antagonist: inactive; RXFP1 agonist: inactive; gsp ag: inactive; gsp antag: 50µM

Results for O=C(NN=C1C2CC3CC(C2)CC1C3)c1ccncc1 ?
Akt phos inh: inactive; RXFP1 antagonist: inactive; RXFP1 agonist: inactive; gsp ag: inconclusive; gsp antag: inactive

How did Cc1cccc(NCc2nc3ccccc3n2CCOc2ccccc2C)c1 do in these assays?
RXFP1 antagonist: inconclusive; RXFP1 agonist: inactive

What do the screens show for `O=C(Cn1c2c(c(=O)n3ncnc13)CCC2)N/N=C/c1ccc(Cl)cc1`?
Akt phos inh: inactive; RXFP1 antagonist: inactive; RXFP1 agonist: inactive; gsp ag: inactive; gsp antag: inactive

Results for Cc1[nH]n(-c2ncc(-c3ccc(Cl)cc3)s2)c(=O)c1C(c1ccc(Cl)cc1)C(C#N)C#N (centres undefined) ?
Akt phos inh: inactive; RXFP1 antagonist: -87.8; RXFP1 agonist: inactive; gsp ag: inactive[15.4 µM]; gsp antag: inactive

Results for CCOc1ccc(C(=O)Nc2ccc3nc(SCC(=O)N4CCOCC4)sc3c2)cc1 ?
RXFP1 antagonist: inactive; RXFP1 agonist: inactive

How did O=C(Nc1ccc(Br)c2ccccc12)c1ccc2ccccc2c1O do in these assays?
Akt phos inh: inactive; RXFP1 antagonist: inactive; RXFP1 agonist: inconclusive; gsp ag: inconclusive; gsp antag: inconclusive

How did Cc1cccc(C(=O)NC(=S)NNC(=O)c2ccc(Cl)cc2)c1 do in these assays?
Akt phos inh: inactive; RXFP1 antagonist: -97; RXFP1 agonist: inactive; gsp ag: inactive; gsp antag: inactive

How did CCc1ccc(C(C)NC(=O)/C(C#N)=C\c2cn[nH]c2-c2ccccc2)cc1 (centres undefined) do in these assays?
Akt phos inh: -83%; RXFP1 antagonist: inactive; RXFP1 agonist: inactive; gsp ag: inactive; gsp antag: inactive

Results for COc1ccc(/C=C2\SC(=S)N(CC3CCCO3)C2=O)cc1 (centres undefined) ?
Akt phos inh: inactive; RXFP1 antagonist: inactive; RXFP1 agonist: inactive; gsp ag: inactive[15.4 µM]; gsp antag: inactive

How did CCCCOc1c(C(=O)Nc2ccccc2)nnn1-c1ccccc1 do in these assays?
Akt phos inh: inactive; RXFP1 antagonist: -87; RXFP1 agonist: inactive; gsp ag: inactive[15.4 µM]

Results for O=C(Nc1nc(-c2ccco2)c(-c2ccco2)s1)C1CCC1 ?
Akt phos inh: inactive; RXFP1 antagonist: -61.3; RXFP1 agonist: inactive; gsp ag: inactive; gsp antag: inactive

What do the screens show for `Cc1ccc(N(Cc2cc(=O)[nH]c3ccccc23)C(=O)c2ccco2)cc1`?
Akt phos inh: -119%; RXFP1 antagonist: inactive; RXFP1 agonist: inactive; gsp ag: inactive; gsp antag: inactive

Results for COc1ccc2c(c1)CCc1c-2n[nH]c1C(=O)O ?
Akt phos inh: -110.6%; RXFP1 antagonist: inactive; RXFP1 agonist: inactive; gsp ag: inactive; gsp antag: inactive

Results for COc1ccc(N=C2O/C(=C/c3sc(=S)n(CC4CCCO4)c3O)N=C2C#N)cc1 (centres undefined) ?
Akt phos inh: inactive; RXFP1 antagonist: -88.3; RXFP1 agonist: inactive; gsp ag: inactive; gsp antag: 35.5µM

How did O=C(Cn1c(=O)nc(-c2ccccc2)c2ccccc21)NCc1ccccc1Cl do in these assays?
RXFP1 antagonist: inactive; RXFP1 agonist: inactive

How did COc1ccccc1CNC(=O)COC(=O)c1cccnc1SCC(=O)NCc1ccccc1OC do in these assays?
Akt phos inh: inactive; RXFP1 antagonist: inactive; RXFP1 agonist: inactive; gsp ag: inactive[15.4 µM]; gsp antag: inactive

What do the screens show for `COC(=O)c1ccc(N2NC(=O)/C(=C/c3cc(OC)c(OC)c(OC)c3)C2=O)cc1`?
Akt phos inh: inactive; RXFP1 antagonist: inactive; RXFP1 agonist: inactive; gsp ag: inconclusive; gsp antag: 13µM

Results for O=C(O)c1ccccc1C(=O)c1ccc(N2CCCC2)c([N+](=O)[O-])c1 ?
Akt phos inh: inactive; RXFP1 antagonist: inactive; RXFP1 agonist: inactive; gsp ag: inactive[15.4 µM]; gsp antag: inactive

How did Cc1nc2ccccc2c2oc(C(=O)NCC3COc4ccccc4O3)cc12 (centres undefined) do in these assays?
Akt phos inh: inactive; RXFP1 antagonist: -84; RXFP1 agonist: inactive; gsp ag: inconclusive; gsp antag: 40µM

How did Oc1ccc(-c2csc(Nc3ncccn3)n2)c(O)c1 do in these assays?
Akt phos inh: inactive; RXFP1 antagonist: inactive; RXFP1 agonist: inactive; gsp ag: inactive[15.4 µM]; gsp antag: inactive

Results for N#Cc1cc([N+](=O)[O-])ccc1N1CCN(c2ccccc2O)CC1 ?
Akt phos inh: inactive; RXFP1 antagonist: inactive; RXFP1 agonist: inactive; gsp ag: inactive[15.4 µM]; gsp antag: inconclusive
